Test results: PubChem BioAssay (Tox21)
A number with no mark means an inactive call. Records with an inconclusive call do not appear. A call without a number means that no potency is given here. The source made the active and inactive calls. Unless noted, calls follow the shape of the full dose curve.

What was measured:
[1] = Nuclear factor erythroid 2-related factor 2/antioxidant responsive element (Nrf2/ARE) small molecule agonists: qHTS cell viability counter screen in human keratinocytes (AID 1919968; active = well fitted curve in the direction sought with a large enough effect in the repeat runs; an effect the other way counts as inactive or inconclusive; also: nearly all actives have a fitted effect of over 55% in size; also: potency is read from the fitted curve at half-maximal effect)
Method in brief: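 KeratinoSens HaCaT cells, 1,500/well, preincubated 5 h, then exposed to compounds in DMSO for 23 h at 37 C/5% CO2. Viability read as CellTiter-Fluor fluorescence after 1 h, in the same wells as the ARE-luciferase read.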

[2] = Nuclear factor erythroid 2-related factor 2/antioxidant responsive element (Nrf2/ARE) small molecule agonists: luciferase reporter gene qHTS assay in human keratinocytes (AID 1919969); also: nearly all actives have a fitted effect of over 35% in size; also: potency is read from the fitted curve at half-maximal effect
[3] = target: Gonadotropin-releasing hormone receptor (Homo sapiens) (UniProt P30968); test: Human gonadotropin-releasing hormone receptor (GnRHR) small molecule agonists, calcium flux assay in GnRHR-HEK293 cells (AID 1920063); also: nearly all actives have a fitted effect of over 35% in size
Method in brief: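 HEK293 cells stably expressing human GnRHR were dye-loaded for 1 h at 37 C. Compound was added in agonist mode and fluorescence (Ex/Em 480/540) recorded kinetically for 3 min. Fifteen concentrations, triplicates.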

[4] = target: KiSS-1 receptor (Homo sapiens) (UniProt Q969F8); test: Human kisspeptin (KISS1R) small molecule agonists, calcium flux assay in KISS1R-HEK293 cells (AID 1920064; active = well fitted curve in the direction sought with a large enough effect in the repeat runs; an effect the other way counts as inactive or inconclusive)
Method in brief: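 HEK293 cells stably expressing human KISS1R were loaded with calcium dye for 1 h at 37 C, then given compound; fluorescence (Ex/Em 480/540) was read kinetically for 3 min. Fifteen concentrations, triplicate.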

[5] = G protein-coupled receptor (GPCR) small molecule agonists, calcium flux assay: HEK293 wild type cell line counter screen (AID 1920065)
Method in brief: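 Wild-type HEK293 cells plated 18 h, loaded with calcium dye 1 h at 37 C, then compounds added in agonist mode (ATP as positive control). Kinetic fluorescence Ex/Em 480/540 recorded 3 min at 1 sec intervals; 15 concentrations, triplicate.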

[6] = p53 small molecule agonists, cell-based qHTS assay with human liver microsomes: qHTS cell viability counter screen (AID 1963579); also: nearly all actives have a fitted effect of over 45% in size
Method in brief: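 Metabolically activated exposure: compounds, human liver microsomes and NADPH (0.5 mg/mL final apiece) were added to p53RE-bla cells seeded 5 h earlier, left 16 h at 37 C, and then assessed for viability by CellTiter-Glo luminescence.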

[7] = p53 small molecule agonists, cell-based qHTS assay with rat liver microsomes: qHTS cell viability counter screen (AID 1963580); also: nearly all actives have a fitted effect of over 45% in size
Method in brief: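 Viability is assessed in parallel with the p53 reporter read: HCT-116 p53RE-bla cells receive compounds plus rat microsomes and NADPH (0.5 mg/mL final apiece), incubate 16 h at 37 C, and then CellTiter-Glo luminescence is recorded.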

[8] = p53 small molecule agonists, cell-based qHTS assay: qHTS cell viability counter screen (AID 1963581); also: nearly all actives have a fitted effect of over 45% in size
Method in brief: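 p53RE-bla HCT-116 cells, compounds added 5 h after plating and incubated 16 h at 37 C. Cytotoxicity measured in the same wells as intracellular ATP by CellTiter-Glo luminescence after 30 min at room temperature.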

[9] = target: 5-hydroxytryptamine receptor 2A (Homo sapiens) (UniProt P28223); test: 5-hydroxytryptamine receptor 2A (HTR2A) small molecule antagonists, cell-based qHTS assay (AID 1963586); also: nearly all actives have a fitted effect of over 45% in size
Method in brief: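 Antagonist-mode intracellular calcium assay: DOI (4 nM) added after 5 min compound pre-incubation at room temperature to dye-loaded HTR2A-CHO cells. Fluorescence followed for 3 min, sampled every second.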

[10] = target: 5-hydroxytryptamine receptor 2A (Homo sapiens) (UniProt P28223); test: 5-hydroxytryptamine receptor 2A (HTR2A) small molecule agonists, cell-based qHTS assay (AID 1963587); also: nearly all actives have a fitted effect of over 30% in size
Method in brief: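 CHO cells stably expressing human HTR2A, plated 18 h, loaded with calcium dye 1 h at 37 C. Agonist mode: compounds added and intracellular calcium fluorescence recorded kinetically for 2 min at 1 sec intervals.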

[11] = target: Muscarinic acetylcholine receptor M1 (Homo sapiens) (UniProt P11229); test: Cholinergic receptor muscarinic 1 (CHRM1) small molecule agonists, cell-based qHTS assay (AID 1963589); also: nearly all actives have a fitted effect of over 35% in size
Method in brief: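 CHO cells stably expressing human CHRM1 were loaded with calcium dye for 1 h at 37 C, then compound was added in agonist mode. Intracellular calcium fluorescence was followed kinetically at 1 s intervals. Fifteen concentrations were tested in three independent runs.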

[12] = cAMP Responsive Elements (CRE) small molecule agonists, cell-based qHTS assay (AID 1963590)
Method in brief: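 CRE-bla HEK 293T cells, 2,000/well in DMEM with 10% dialyzed FBS and 25 mM HEPES, pre-incubated 18 h at 37 C, then exposed to compound 3 h at 37 C. Beta-lactamase reporter read with LiveBLAzer B/G FRET substrate after 2 h at room temperature.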

[13] = cAMP Responsive Elements (CRE) small molecule antagonists, cell-based qHTS assay (AID 1963591; active = well fitted inhibition curve with a large enough effect in the signal ratio in the repeat runs, not every such curve was filed as active; the % refers to the signal ratio)
Method in brief: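 CRE-bla HEK293T cells plated 18 h, then given compound plus NKH477 at 0.25 uM final for 3 h at 37C. Beta-lactamase reporter read with LiveBLAzer B/G FRET substrate after 2 h at room temperature.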

[14] = target: Beta-2 adrenergic receptor (Homo sapiens) (UniProt P07550); test: Adrenergic beta2 receptor (ADRB2) small molecule antagonists, cell-based qHTS assay (AID 1963592); also: series mostly up to about 92 µM; nearly all actives have a fitted effect of over 50% in size
Method in brief: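 Cells (CHO, stable ADRB2 overexpression) incubated 18-20hr at 37C; compounds added from DMSO; agonist mix (1nM isoproterenol, 100uM IBMX, 25uM Ro-20-1724) added; 0.5hr RT; d2-cAMP and anti-cAMP-cryptate added; 1hr RT; 665/615 nm read.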

[15] = target: D(2) dopamine receptor (Homo sapiens) (UniProt P14416); test: Dopamine D2 receptor (DRD2) small molecule agonists, cell-based qHTS assay (AID 1963594); also: nearly all actives have a fitted effect of over 35% in size
Method in brief: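 HEK293 cells stably expressing human DRD2, pre-treated with PDE inhibitor Ro20-1724 (0.1 mM final) and compound 10 min at room temperature, then stimulated with NKH477 (200nM […]) for 30 min. cAMP read by HTRF (665/620 nm).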

[16] = target: D(2) dopamine receptor (Homo sapiens) (UniProt P14416); test: Dopamine D2 receptor (DRD2) small molecule antagonists, cell-based qHTS assay (AID 1963595; active = well fitted inhibition curve with a large enough effect in the signal ratio in the repeat runs, with a control signal flat; the % refers to the signal ratio; also: potency is read from the fitted curve at half-maximal effect)
Method in brief: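 Antagonist mode in DRD2-HEK293 cells: after compound addition with 0.1 mM Ro20-1724, cells received quinpirole (12 nM) and NKH477 (200 nM) for 30 min at room temperature; HTRF cAMP read after 1 h detection.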

[17] = target: Muscarinic acetylcholine receptor M1 (Homo sapiens) (UniProt P11229); test: Cholinergic receptor muscarinic 1 (CHRM1) small molecule antagonists, cell-based qHTS assay (AID 1963588); also: nearly all actives have a fitted effect of over 40% in size
Method in brief: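 CHRM1-CHO calcium-flux assay, antagonist mode. Cells were seeded 18 h, dye-loaded 1 h at 37 C and given compound for 5 min at RT, then acetylcholine was added at 50nM. FDSS fluorescence was read 3 min; 15 concentrations, three runs.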

[18] = target: Beta-2 adrenergic receptor (Homo sapiens) (UniProt P07550); test: Adrenergic beta2 receptor (ADRB2) small molecule agonists, cell-based qHTS assay (AID 1963593);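 also: CHO cells stably overexpressing human ADRB2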
Method in brief: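 CHO cells stably over-expressing ADRB2 were plated overnight at 37C, then dosed with compounds plus a stimulation mix containing 100uM IBMX and 25uM Ro-20-1724 for 0.5hr at room temperature. cAMP was measured by HTRF competition, 1hr.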

Chain of 5-hydroxytryptamine receptor 2A (Homo sapiens) (P28223 whole entry, looked up): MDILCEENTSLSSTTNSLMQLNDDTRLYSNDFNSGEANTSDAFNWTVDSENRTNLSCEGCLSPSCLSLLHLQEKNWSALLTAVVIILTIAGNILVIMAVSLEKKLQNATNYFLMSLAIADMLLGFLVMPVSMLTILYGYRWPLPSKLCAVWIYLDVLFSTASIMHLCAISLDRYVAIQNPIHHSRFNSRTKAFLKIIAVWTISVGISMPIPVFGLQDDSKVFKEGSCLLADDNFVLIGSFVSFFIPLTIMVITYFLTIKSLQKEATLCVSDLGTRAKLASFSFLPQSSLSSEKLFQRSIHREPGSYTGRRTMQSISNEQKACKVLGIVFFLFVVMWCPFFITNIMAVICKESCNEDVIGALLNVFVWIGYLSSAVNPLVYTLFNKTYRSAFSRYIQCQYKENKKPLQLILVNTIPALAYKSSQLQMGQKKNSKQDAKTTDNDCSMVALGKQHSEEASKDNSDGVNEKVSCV
Chain of Gonadotropin-releasing hormone receptor (Homo sapiens) (P30968 whole entry, looked up): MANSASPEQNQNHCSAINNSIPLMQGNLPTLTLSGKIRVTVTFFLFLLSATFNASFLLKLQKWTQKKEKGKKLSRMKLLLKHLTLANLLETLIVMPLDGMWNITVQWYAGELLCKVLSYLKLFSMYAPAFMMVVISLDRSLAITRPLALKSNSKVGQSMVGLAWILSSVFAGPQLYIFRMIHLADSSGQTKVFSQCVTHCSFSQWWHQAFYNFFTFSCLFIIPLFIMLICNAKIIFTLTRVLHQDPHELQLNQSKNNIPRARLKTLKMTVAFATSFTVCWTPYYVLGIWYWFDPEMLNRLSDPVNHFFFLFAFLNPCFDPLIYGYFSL
Chain of KiSS-1 receptor (Homo sapiens) (Q969F8 whole entry, looked up): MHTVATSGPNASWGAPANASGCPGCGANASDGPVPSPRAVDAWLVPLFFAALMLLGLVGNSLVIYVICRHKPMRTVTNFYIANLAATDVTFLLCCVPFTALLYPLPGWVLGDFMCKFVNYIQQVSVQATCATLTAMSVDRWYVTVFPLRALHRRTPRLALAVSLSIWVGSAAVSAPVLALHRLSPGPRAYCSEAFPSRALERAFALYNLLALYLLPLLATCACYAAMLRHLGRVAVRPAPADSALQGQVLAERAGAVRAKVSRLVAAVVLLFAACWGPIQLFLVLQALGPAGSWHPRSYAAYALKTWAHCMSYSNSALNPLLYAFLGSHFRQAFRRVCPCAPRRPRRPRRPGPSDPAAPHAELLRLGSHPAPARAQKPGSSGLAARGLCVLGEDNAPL
Chain of Beta-2 adrenergic receptor (Homo sapiens) (P07550 whole entry, looked up): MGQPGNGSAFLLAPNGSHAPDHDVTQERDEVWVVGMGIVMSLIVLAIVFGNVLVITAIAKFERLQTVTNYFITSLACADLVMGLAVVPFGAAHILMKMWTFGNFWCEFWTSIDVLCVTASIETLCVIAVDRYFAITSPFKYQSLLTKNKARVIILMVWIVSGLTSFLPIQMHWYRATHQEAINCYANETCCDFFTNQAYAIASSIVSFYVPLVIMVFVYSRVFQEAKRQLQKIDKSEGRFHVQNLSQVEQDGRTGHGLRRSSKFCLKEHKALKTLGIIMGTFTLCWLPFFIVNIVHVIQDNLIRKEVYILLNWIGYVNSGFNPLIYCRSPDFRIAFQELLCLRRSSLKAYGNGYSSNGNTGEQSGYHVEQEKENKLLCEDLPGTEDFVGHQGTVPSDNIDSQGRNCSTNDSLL
Chain of D(2) dopamine receptor (Homo sapiens) (P14416 whole entry, looked up): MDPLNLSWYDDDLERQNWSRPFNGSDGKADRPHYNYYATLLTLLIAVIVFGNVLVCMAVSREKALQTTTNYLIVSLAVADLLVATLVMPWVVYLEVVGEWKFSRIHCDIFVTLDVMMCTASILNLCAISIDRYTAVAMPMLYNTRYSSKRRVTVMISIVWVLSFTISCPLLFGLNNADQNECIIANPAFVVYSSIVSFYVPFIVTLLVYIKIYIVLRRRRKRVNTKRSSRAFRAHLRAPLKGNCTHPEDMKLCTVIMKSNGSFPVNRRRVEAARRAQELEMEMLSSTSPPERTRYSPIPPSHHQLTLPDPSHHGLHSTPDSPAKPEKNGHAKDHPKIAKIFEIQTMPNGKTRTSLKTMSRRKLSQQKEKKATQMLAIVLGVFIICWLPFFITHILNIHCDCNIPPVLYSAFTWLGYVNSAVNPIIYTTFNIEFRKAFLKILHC
Chain of Muscarinic acetylcholine receptor M1 (Homo sapiens) (P11229 whole entry, looked up): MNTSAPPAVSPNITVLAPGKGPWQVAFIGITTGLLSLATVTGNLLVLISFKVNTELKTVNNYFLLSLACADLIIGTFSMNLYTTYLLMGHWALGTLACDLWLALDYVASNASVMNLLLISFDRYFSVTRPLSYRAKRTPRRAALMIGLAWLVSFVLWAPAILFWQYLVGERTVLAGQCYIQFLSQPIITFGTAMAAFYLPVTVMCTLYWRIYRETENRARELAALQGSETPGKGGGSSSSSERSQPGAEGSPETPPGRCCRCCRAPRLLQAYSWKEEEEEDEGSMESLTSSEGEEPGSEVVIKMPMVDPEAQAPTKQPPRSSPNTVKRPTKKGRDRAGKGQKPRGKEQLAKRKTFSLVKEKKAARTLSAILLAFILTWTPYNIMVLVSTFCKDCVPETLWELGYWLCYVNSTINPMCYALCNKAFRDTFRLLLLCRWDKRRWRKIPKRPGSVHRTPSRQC

## CC(=O)SCc1ccco1
[1]
  Potency: inactive
[2]
  Potency: inactive
[3]
  Potency: inactive
[4]
  Potency: inactive
[5]
  Potency: inactive
[6]
  Potency: inactive
[7]
  Potency: inactive
[8]
  Potency: inactive
[9]
  Potency: inactive
[10]
  Potency: inactive
[11]
  Potency: inactive
[12]
  Potency: inactive
[13]
  Potency: inactive
[14]
  Potency: inactive
[15]
  Potency: inactive
[16]
  Potency: inactive

## CC(C)COC(=O)COc1ccc(Cl)cc1Cl
[1]
  Potency: inactive
[2]
  Potency: inactive
[3]
  Potency: inactive
[4]
  Potency: inactive
[5]
  Potency: inactive
[6]
  Potency: inactive
[7]
  Potency: inactive
[8]
  Potency: inactive
[9]
  Potency: inactive
[10]
  Potency: inactive
[17]
  Potency: inactive
[11]
  Potency: inactive
[14]
  Potency: inactive
[15]
  Potency: inactive
[16]
  Potency: inactive

## COC(=O)c1cc(Cl)cc(Cl)c1
[1]
  Potency: inactive
[2]
  Potency: inactive
[3]
  Potency: inactive
[4]
  Potency: inactive
[5]
  Potency: inactive
[6]
  Potency: inactive
[7]
  Potency: inactive
[8]
  Potency: inactive
[9]
  Potency: inactive
[10]
  Potency: inactive
[11]
  Potency: inactive
[12]
  Potency: inactive
[13]
  Potency: inactive
[14]
  Potency: inactive
[15]
  Potency: inactive
[16]
  Potency: inactive

## NNC(=O)CP(=O)(c1ccccc1)c1ccccc1
[1]
  Potency: inactive
[2]
  Potency: inactive
[3]
  Potency: inactive
[4]
  Potency: inactive
[5]
  Potency: inactive
[6]
  Potency: inactive
[7]
  Potency: inactive
[8]
  Potency: inactive
[9]
  Potency: inactive
[10]
  Potency: inactive
[17]
  Potency: inactive
[12]
  Potency: inactive
[13]
  Potency: inactive
[14]
  Potency: inactive
[18]
  Potency: inactive
[15]
  Potency: inactive
[16]
  Potency: inactive

## Clc1cccc(C(c2ccc3nc[nH]c3c2)n2ccnc2)c1 (stereo not given)
[1]
  Potency: inactive
[2]
  Potency: inactive
[3]
  Potency: inactive
[4]
  Potency: inactive
[5]
  Potency: inactive
[6]
  Potency: inactive
[7]
  Potency: inactive
[8]
  Potency: inactive
[9]
  Potency: inactive
[10]
  Potency: inactive
[17]
  Potency: inactive
[12]
  Potency: inactive
[13]
  Potency: inactive
[14]
  Potency: inactive
[15]
  Potency: inactive
[16]
  Potency: inactive

## C=CCCC(=O)O
[1]
  Potency: inactive
[2]
  Potency: inactive
[3]
  Potency: inactive
[4]
  Potency: inactive
[5]
  Potency: inactive
[6]
  Potency: inactive
[7]
  Potency: inactive
[8]
  Potency: inactive
[9]
  Potency: inactive
[10]
  Potency: inactive
[11]
  Potency: inactive
[12]
  Potency: inactive
[13]
  Potency: inactive
[14]
  Potency: inactive
[15]
  Potency: inactive
[16]
  Potency: inactive

## C=C(C)C(=O)OCCOP(=O)(O)OCCOC(=O)C(=C)C
[1]
  Potency: inactive
[2]
  Potency: inactive
[3]
  Potency: inactive
[4]
  Potency: inactive
[5]
  Potency: inactive
[6]
  Potency: inactive
[7]
  Potency: inactive
[8]
  Potency: inactive
[9]
  Potency: inactive
[10]
  Potency: inactive
[11]
  Potency: inactive
[12]
  Potency: inactive
[13]
  Potency: inactive
[14]
  Potency: inactive
[18]
  Potency: inactive
[15]
  Potency: inactive
[16]
  Potency: inactive

## CC(C)(C)c1ccc(-c2ccc(C(C)(C)C)cc2)cc1
[1]
  Potency: inactive
[2]
  Potency: inactive
[3]
  Potency: inactive
[4]
  Potency: inactive
[5]
  Potency: inactive
[6]
  Potency: inactive
[7]
  Potency: inactive
[8]
  Potency: inactive
[9]
  Potency: inactive
[10]
  Potency: inactive
[17]
  Potency: inactive
[12]
  Potency: inactive
[13]
  Potency: inactive
[14]
  Potency: inactive
[15]
  Potency: inactive
[16]
  Potency: inactive

## Nc1cccc(O)c1
[1]
  Potency: inactive
[2]
  Potency: inactive
[3]
  Potency: inactive
[4]
  Potency: inactive
[5]
  Potency: inactive
[6]
  Potency: inactive
[7]
  Potency: inactive
[8]
  Potency: inactive
[9]
  Potency: inactive
[10]
  Potency: inactive
[11]
  Potency: inactive
[12]
  Potency: inactive
[13]
  Potency: inactive
[14]
  Potency: inactive
[18]
  Potency: inactive
[15]
  Potency: inactive
[16]
  Potency: inactive

## CCCCC[Si](OCC)(OCC)OCC
[1]
  Potency: inactive
[2]
  Potency: inactive
[3]
  Potency: inactive
[4]
  Potency: inactive
[5]
  Potency: inactive
[6]
  Potency: inactive
[7]
  Potency: inactive
[8]
  Potency: inactive
[9]
  Potency: inactive
[10]
  Potency: inactive
[17]
  Potency: inactive
[12]
  Potency: inactive
[13]
  Potency: inactive
[14]
  Potency: inactive
[18]
  Potency: inactive
[15]
  Potency: inactive
[16]
  Potency: inactive

## C[C@@H](O)[C@H]1C(=O)N2C(C(=O)O)=C(S[C@@H]3CN[C@H](CNS(N)(=O)=O)C3)[C@H](C)[C@H]12
[1]
  Potency: inactive
[2]
  Potency: inactive
[3]
  Potency: inactive
[4]
  Potency: inactive
[5]
  Potency: inactive
[6]
  Potency: inactive
[7]
  Potency: inactive
[8]
  Potency: inactive
[9]
  Potency: inactive
[10]
  Potency: inactive
[17]
  Potency: inactive
[15]
  Potency: inactive

## O=C1c2ccccc2C(=O)c2cc(S(=O)(=O)O)ccc21
[1]
  Potency: inactive
[2]
  Potency: inactive
[3]
  Potency: inactive
[4]
  Potency: inactive
[5]
  Potency: inactive
[6]
  Potency: inactive
[7]
  Potency: inactive
[8]
  Potency: inactive
[9]
  Potency: inactive
[10]
  Potency: inactive
[17]
  Potency: inactive
[12]
  Potency: inactive
[13]
  Potency: inactive
[14]
  Potency: inactive
[18]
  Potency: inactive
[15]
  Potency: inactive
[16]
  Potency: inactive

## N#CSCSc1nc2ccccc2s1
[1]
  Potency: 13.7 µM (active)
[2]
  Potency: 9.69 µM (active)
[3]
  Potency: inactive
[4]
  Potency: inactive
[5]
  Potency: inactive
[6]
  Potency: inactive
[7]
  Potency: inactive
[8]
  Potency: inactive
[9]
  Potency: inactive
[10]
  Potency: inactive
[17]
  Potency: inactive
[11]
  Potency: inactive
[14]
  Potency: inactive
[15]
  Potency: inactive
[16]
  Potency: 54.5 µM (active)

## c1cc[c]([Bi]([c]2ccccc2)[c]2ccccc2)cc1
[1]
  Potency: inactive
[2]
  Potency: 4.86 µM (active)
[3]
  Potency: inactive
[4]
  Potency: inactive
[5]
  Potency: inactive
[6]
  Potency: inactive
[7]
  Potency: inactive
[8]
  Potency: inactive
[9]
  Potency: inactive
[10]
  Potency: inactive
[17]
  Potency: inactive
[15]
  Potency: inactive
[16]
  Potency: 9.69 µM (active)
